Here are results for 74 molecules from PubChem BioAssay AID1240 (Sanford-Burnham Center for Chemical Genomics, 2008).

In all, about 50,000 compounds went through this assay and about 800 (1.6%) showed an effect of 50% or more. The full list was thinned out, with strong results kept by preference.

In the assay the target is Bcl-2-like protein 10 (Homo sapiens) (UniProt Q9HD36). Nature of the assay: Phenotype converters, Bcl-B/TR3 peptide binding displacement, primary biochemical FP (AID 1240).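 Note: 0% = Bcl-B with tracer peptide and DMSO and 100% = tracer peptide lacking Bcl-B.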 Conditions: GST-Bcl-B / FITC-TR3 peptide fluorescence polarization; stronger effect = higher value; compound at 3.75 mg/L. A general note: Fluorescence polarisation rises when a labelled molecule tumbles more slowly, as on binding a larger partner.
Sequence of Bcl-2-like protein 10 (Homo sapiens) (Q9HD36 whole entry, looked up): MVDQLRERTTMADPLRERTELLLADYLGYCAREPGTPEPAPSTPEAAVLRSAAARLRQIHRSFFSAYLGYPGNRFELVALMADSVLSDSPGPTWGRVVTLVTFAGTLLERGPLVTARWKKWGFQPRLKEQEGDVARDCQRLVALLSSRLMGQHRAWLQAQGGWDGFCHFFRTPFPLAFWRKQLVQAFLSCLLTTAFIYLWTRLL
Take `Cc1ccc(-c2ccc(C(=O)Nc3ccc(N4CCOCC4)cc3)o2)cc1Cl`: the displacement stood at 10.8%.

For `CCOc1ccccc1NC(=O)c1cc(C(=O)OC)cc([N+](=O)[O-])c1`, the displacement is -7.1%.

Regarding `CCOC(=O)C1=C(O)/C(=C/c2ccc(Cl)cc2)SC1=Nc1ccc(OC)cc1`, the displacement stood at 3.1%.

Turning to `CCN(CC)CCN1C(=O)C(O)=C(C(=O)/C=C/c2ccccc2)C1c1ccccc1[N+](=O)[O-]` (centres undefined), the displacement is 3.2%.

With `CCOc1ccc(/C=C2\C(=O)NC(=O)N(c3ccccc3C)C2=O)cc1Cl`, the displacement amounted to 0.3%.

With `CCOC(=O)C(=O)Nc1nc(C23CC4CC(CC(C4)C2)C3)cs1`, the displacement came to 3.2%.

Regarding `O=C(N/N=C/c1ccco1)c1ccc(C(=O)N/N=C/c2ccco2)cc1`, the displacement was 27.6%.

On to `Cc1cc(C)c2nc(Nc3nc4ccccc4c(=O)[nH]3)nc(C)c2c1`, for which the displacement turned out to be 9.2%.

For the molecule `COc1ccc(C2=C/C(=C/c3ccc(OC)cc3OC)C(=O)O2)cc1`, the displacement amounted to 144%.

Consider `O=C(Nc1ccccc1[N+](=O)[O-])c1ccc2ccccc2n1`, for which the displacement came out at 89.3%.

As to `COc1ccc([N+](=O)[O-])cc1NCc1cccnc1`, the displacement is 3.1%.

Consider `FC(F)(F)c1cc(/C=C/c2ccccc2)no1`, for which the displacement was 7.7%.

For the molecule `Cc1cc(N2C(=O)NC(=O)/C(=C\c3ccc(N(C)C)o3)C2=O)ccc1Br`, the displacement came out at 153%.

As for `Cc1ccc2nc(-c3ccc(C)c(NC(=O)c4ccc5ccccc5c4)c3)oc2c1`, the displacement was -11.3%.

On to `Cc1cc(/C=C2/SC(=S)NC2=O)c(-c2ccccc2)n1-c1ccccc1`, for which the displacement was determined as 0.7%.

As for `CCOC(=O)C1=C(C)NC(C)=C(C(=O)OCC)C1c1cccs1`, the displacement was -5.1%.

Take `COCCCNC(=O)CN(c1cccc([N+](=O)[O-])c1)S(=O)(=O)c1ccccc1`: the displacement amounted to 11.1%.

For the molecule `COc1cc(OC)cc(C(=O)Nc2cccc(-c3nc4cc(C)cc(C)c4o3)c2C)c1`, the displacement stood at 58.7%.

As to `CCC(C)c1ccccc1OCCn1cc(/C=C2/SC(=S)NC2=O)c2ccccc21` (centres undefined), the displacement was determined as 128%.

Take `COC(=O)C1=C(C)N(c2ccc(C)c(C)c2)/C(=C/c2ccc(OC)cc2)C1=O`: the displacement amounted to 14.1%.

Turning to `Cc1ccc(C2OC3(C(=O)c4ccccc4C3=O)C(c3cccc(Cl)c3)C23C(=O)c2ccccc2C3=O)cc1` (centres undefined), the displacement came out at 2%.

Turning to `O=C(Cn1cc(C=C2C(=O)NC(=S)NC2=O)c2ccccc21)Nc1ccccc1`, the displacement came to 130%.

For `COc1cccc(CN2CCN(C(=O)c3ccccc3OC)CC2)c1`, the displacement was -15.8%.

As for `O=C(Nc1sc2c(c1C(=O)Nc1ccccn1)CCCCC2)c1ccccc1`, the displacement was 95%.

For the molecule `COc1ccc(NC(=O)CSc2nc3ccc(N4C(=O)c5ccccc5C4=O)cc3s2)cc1`, the displacement is 1.7%.

With `CN(C)CCCNC(=O)c1ccc2sc3cc(=O)c(N)cc-3nc2c1`, the displacement is 44.6%.

`N#Cc1c(-c2ccc(F)cc2)c(C#N)c2nc3ccccc3n2c1N`: the displacement came to -8%.

For the molecule `O=C/C(=C\Nc1ccc(S(=O)(=O)CCO)cc1)c1nc2ccccc2o1`, the displacement amounted to 9.7%.

Take `COc1ccc2nc(NC(=O)COc3ccc(Cl)cc3)sc2c1`: the displacement was 14.5%.

As to `COC(=O)c1ccc(-n2c(C)cc(C=C3C(=O)NC(=S)NC3=O)c2C)cc1`, the displacement is 24.8%.

Regarding `CC(=O)N(CCC1(Cc2ccccc2)CCOC(C)(C)C1)Cc1ccccc1` (centres undefined), the displacement is 7.8%.

For the molecule `O=C1NC(=O)C(=Cc2ccc(OC(=O)c3cccc([N+](=O)[O-])c3)cc2)C(=O)N1`, the displacement worked out at 1.8%.

`O=C(C1=C(O)C(=O)N(c2nncs2)C1c1ccc(Cl)cc1)c1cccs1` (centres undefined): the displacement came to 125%.

Take `O=C1C(Nc2ccccc2)=CC(c2cccc(F)c2)N1c1ccccc1` (centres undefined): the displacement was 14.1%.

With `CN1CCO/C1=C(C#N)\C=C1\Nc2ccccc2C1=O`, the displacement was determined as -77.4%.

For `CCOC(=O)C1=C(O)/C(=C/c2ccc(Cl)cc2)SC1=Nc1ccc([N+](=O)[O-])cc1`, the displacement is -7.6%.

Regarding `COc1ccc(/C=C\C(=O)C2C(=O)c3ccccc3C2=O)cc1`, the displacement is 122%.

In the case of `Cc1ccc(S(=O)(=O)N/N=C/c2ccc(-c3ccc([N+](=O)[O-])cc3Cl)o2)cc1`, the displacement stood at -9.8%.

Take `CCOC(=O)C1=C(C)N=c2s/c(=C\c3ccccc3F)c(=O)n2C1c1ccc(OC)c(OC)c1` (centres undefined): the displacement worked out at 6.3%.

Consider `Cc1ccc([N+](=O)[O-])cc1S(=O)(=O)N1CCOCC1`, for which the displacement was 5.1%.

As to `C=CCNCCCCOc1ccc(Br)cc1`, the displacement is 8.5%.

For `COc1ccc(N2C(=O)NC(=O)/C(=C/c3ccc(-c4ccc([N+](=O)[O-])cc4C)o3)C2=O)cc1`, the displacement was 13.6%.

Consider `O=C(/C=C/c1ccc(-c2ccccc2)o1)c1ccc(F)cc1`, for which the displacement was 54.3%.

On to `CCOC(=O)C1CCN(S(=O)(=O)c2ccc(F)cc2)CC1`, for which the displacement is -8%.

Regarding `COc1cc(/C=C/c2[nH]c(=O)[nH]c(=O)c2[N+](=O)[O-])cc(Br)c1OCc1ccccc1`, the displacement amounted to 15.6%.

For the molecule `COc1ccc(-c2cc(C(F)(F)F)n3nc(C(=O)NCc4ccco4)c(Cl)c3n2)cc1OC`, the displacement is -5.3%.

For `COc1ccc(C2Nc3ccccc3C(=O)N2Cc2ccccc2)cc1Cn1nc(C)c(Br)c1C` (centres undefined), the displacement was 15.4%.

Regarding `O=C(Nc1ccc(I)cc1Cl)c1cccc(Cl)c1Cl`, the displacement was determined as 11.2%.

On to `CCOc1cc(/C=c2/sc3nc4ccccc4n3c2=O)cc(I)c1OCC`, for which the displacement was found to be 77.3%.

Turning to `CCOC(=O)c1c(NC(=O)c2ccccc2)sc2c1CCC/C2=N/O`, the displacement was -0.2%.

For the molecule `CC(C)CN1C(=O)c2ccc(C(=O)Nc3c[nH]c(=O)[nH]c3=O)cc2C1=O`, the displacement came to 7.8%.

Turning to `COc1ccc(/C=C/C(=O)NCc2ccc(C)cc2)cc1OC`, the displacement amounted to 9.4%.

On to `O=C1C(=Cc2ccc(I)o2)C(=O)c2ccccc21`, for which the displacement was found to be 37.1%.

Regarding `COc1cc(/C=C2\SC(N)=NC2=O)cc(Br)c1OCc1cccc2ccccc12`, the displacement is -62.1%.

In the case of `COc1cc(/C=C/c2cc(C(F)(F)F)[nH]c(=O)n2)ccc1O`, the displacement amounted to 44.6%.

In the case of `O=C(/C=C/c1ccc(-c2ccccc2[N+](=O)[O-])o1)Nc1ccc(NC(=O)c2ccco2)cc1`, the displacement was -0.2%.

On to `O=C1CS/C(=N/N=C/c2ccc3c(c2)OCO3)N1`, for which the displacement was determined as -8.7%.

With `Cc1ccc2nc(-c3ccc(NC(=O)c4ccccc4-c4ccccc4C(=O)O)cc3)sc2c1`, the displacement is 7.9%.

Regarding `CCOC(=O)C1=C(O)/C(=C/c2ccc(O)cc2)SC1=Nc1ccc([N+](=O)[O-])cc1`, the displacement is -9.8%.

With `CSc1nnc2c(n1)OC(c1ccc(OCc3ccccc3)cc1)Nc1ccccc1-2` (centres undefined), the displacement came to 7.4%.

For `Clc1ccc(-c2noc(CCc3ccccc3)n2)cc1`, the displacement came to 13.2%.

With `CCOC(=O)C1=C(C)N=c2s/c(=C\c3ccc(O)c(OC)c3)c(=O)n2C1c1cccc(OC)c1` (centres undefined), the displacement came out at -2.1%.

As for `CC(C)COc1ccc(C(=O)Nc2ccc(-c3nc4ccccc4o3)cc2)cc1`, the displacement was determined as 10%.

With `COc1ccc2ccccc2c1C=Nc1ccc(C)c(I)c1`, the displacement is -9.7%.

For the molecule `COC(=O)C1=C(C(=O)OC)SC(=C2C(=S)C(C)(C)N(C(=O)c3cccc(C)c3)c3cc(OC)ccc32)S1`, the displacement is -7.2%.

As for `COc1cc(C=C2C(=O)NC(=O)NC2=O)ccc1OCCOc1ccc(C)cc1`, the displacement was 32.2%.

In the case of `Cc1ccc2nsnc2c1NC(=O)c1ccc(-c2cccc(Cl)c2)o1`, the displacement turned out to be 1.4%.

Consider `COc1ccc(-n2c(O)c(/C=C3\C=CC=N3)c(=O)[nH]c2=O)cc1`, for which the displacement came to 85.4%.

`COc1ccc(/C=C2\C(=O)NC(=S)N(c3cccc(Br)c3)C2=O)c(OC)c1`: the displacement is -0.7%.

On to `CC(C)(C)NC(=O)c1ccccc1N(Cc1ccccc1)S(=O)(=O)c1ccccc1`, for which the displacement is -1.7%.

As to `O=c1[nH]c(=O)n(-c2cccc(Cl)c2)c(O)c1C=NCCCn1ccnc1`, the displacement is 142%.

Take `Cc1ccccc1NC(=O)c1c(NC(=O)c2ccccc2Br)sc2c1CCCCC2`: the displacement came out at 76.6%.

As to `COC(=O)c1cc(C(=O)Nc2ccccn2)cc([N+](=O)[O-])c1`, the displacement is -1.3%.

With `CCOC(=O)C(C(=O)OCC)C(C(=O)OCC)(C(=O)OCC)C(C(=O)OCC)C(=O)OCC`, the displacement turned out to be 2.1%.
